# High-throughput results (PubChem)
# Rows were chosen to be rich in hits. Some 6.9% of all compounds tested hit in one or more screens of this group.
# IL-1B inflam inh = qHTS for Inhibitors of Inflammasome Signaling: IL-1-beta AlphaLISA Primary Screen; THP-1 LPS/ATP IL-1B secretion, AlphaLISA, 16 h; hits give low values; activity change, % at 57.5 µM; actives 4.7% (n = 360,000); AID 743279, 2014; in the data active means activity change below about -50%; inconclusive means mostly about -30% to -49%; further: on the % scale 0 is the no-effect control and ±100 the full control effect
#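 THP-1 cells pretreated 1 hr with compounds (up to 57.5 uM final), then stimulated with LPS (250 ng/mL final) plus ATP (1.25 mM final); secreted IL-1B measured by AlphaLISA after 16 hr, decreased signal indicating inhibition.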
# MCF10A rerep = A quantitative high throughput screen for small molecules that induce DNA re-replication in MCF 10a normal breast cells; MCF 10A DNA re-replication, Hoechst nuclear intensity, 48 h; Potency, µM (titrated, usually from 46.1 µM), for the others: at the highest dose activity, positive = re-replication, hits mostly activators; actives 2.9% (n = 350,000); further: potency means the concentration at half of the fitted maximal effect; % of control where 0% means no effect; nearly all actives have a fitted effect of over 50% in size
# Vif-APOBEC3G blk = qHTS for Inhibitors of Vif-A3G Interactions: qHTS. AID 602310, 2012. actives 0.076% (n = 410,000). DNA dC->dU-editing enzyme APOBEC-3G (Homo sapiens), Q9HC16. HeLa A3G-eYFP + Vif (tagged APOBEC3G with the HIV-1 protein that degrades it), YFP fluorescence, overnight. Potency, µM (top dose mostly 46.1 µM), for the others: at the top dose activity, negative = active, actives largely listed as inhibitors; further: potency means the concentration at half of the fitted maximal effect; on the % scale 0 is the no-effect control and ±100 the full control effect; nearly all actives have a fitted effect of over 60% in size
# Target sequence (Q9HC16 whole entry, looked up): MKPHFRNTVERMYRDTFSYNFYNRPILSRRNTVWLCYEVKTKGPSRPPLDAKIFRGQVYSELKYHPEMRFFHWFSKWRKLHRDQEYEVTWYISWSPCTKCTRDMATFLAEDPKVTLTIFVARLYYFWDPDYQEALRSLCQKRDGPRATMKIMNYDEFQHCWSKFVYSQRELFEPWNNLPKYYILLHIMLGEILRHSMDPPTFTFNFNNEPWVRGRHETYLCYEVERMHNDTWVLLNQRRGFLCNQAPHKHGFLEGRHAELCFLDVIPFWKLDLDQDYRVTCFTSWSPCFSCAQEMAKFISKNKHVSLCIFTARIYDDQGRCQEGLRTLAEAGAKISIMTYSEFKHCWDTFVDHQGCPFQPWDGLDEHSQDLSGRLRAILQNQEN
#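 Read-out is eYFP fluorescence (Ex 488/Em 500-530) from Vif-expressing HeLa A3G-eYFP cells; more signal means A3G escaped Vif-mediated degradation. Cells plated overnight, compound pinned in, incubated overnight at 37 deg C.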
# Vif-APOBEC3F blk = qHTS for Inhibitors of Vif-A3F Interactions: qHTS; HeLa A3F-eYFP + Vif (tagged APOBEC3F with the HIV-1 protein that degrades it), YFP fluorescence increase; Potency, µM (titrated, usually from 46.1 µM), inactives show at the top dose activity, negative = active; actives 0.2% (n = 390,000); further: potency means the concentration at half of the fitted maximal effect; % of control where 0% means no effect; nearly all actives have a fitted effect of over 65% in size
#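 Fluorescence increase (Ex 488/Em 500-530) after overnight compound treatment at 37 deg C flags inhibition of Vif-driven A3F-eYFP loss in stable HeLa A3F-eYFP/Vif cells seeded overnight beforehand.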
# Giardia kill = Small Molecules that selectively kill Giardia lamblia: qHTS; AID 540267, 2011; activity change, % at 7.66 µM, hits read low; actives 0.15% (n = 340,000); Giardia lamblia trophozoite viability; in the data active means activity change below about -80%; inconclusive means between about -30% and that limit;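 further: parasites exposed to compound for two days anaerobically before the ATP read; on the % scale 0 is the no-effect control and ±100 the full control effect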
#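 Compounds were tested on trophozoites seeded at 100 cells/well and held 48 hrs at 37 deg C anaerobically. An ATP-based luminescent kit measured the remaining live cells.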
# SW480 rerep = A quantitative high throughput screen for small molecules that induce DNA re-replication in SW480 colon adenocarcinoma cells. SW480 DNA re-replication, Hoechst DNA content imaging, 48 h. Potency, µM (doses to about 46.1 µM), for inactives: at the top dose re-replication activation, usual class: activators. actives 1.8% (n = 340,000); further: potency means the concentration at half of the fitted maximal effect; % of control where 0% means no effect; nearly all actives have a fitted effect of over 55% in size
#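 Hoechst fluorescence of nuclei (405 nm excitation, 500-530 nm emission) measured by plate-scanning imager after 48 hr compound exposure at 37 C; re-replication scored as increased number of nuclei with elevated intensity.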
# * marks the source's active call; other numbers are inactive results; u = inconclusive; x = no result shown; ! = not confirmed by another sample; [ ] = dose if it differs, or a comment. Unless noted, the call rests on the fitted dose curve; in most records, active means well fitted curve in the direction sought with a large enough effect; inconclusive means small, poorly fitted or top-dose-only effect, or another doubt; inactive means no such curve, though single readings can be large; an effect the other way counts as inactive or inconclusive.
SMILES,IL-1B inflam inh,MCF10A rerep,Vif-APOBEC3G blk,Vif-APOBEC3F blk,Giardia kill,SW480 rerep
COc1cccc2c1C(=O)c1c(O)c3c(c(O)c1C2=O)CC(O)(C(C)=NO)CC3OC1CC(N)C(O)C(C)O1 (configuration not stated),-97*,-17%,2%,-26%,-20,-3%
Oc1ccccc1/C=N/[n+]1ccccc1,4,-2%,0%,-8%,u,-11%
CCOC(=O)[C@]12Cc3cc(OC)ccc3[C@H]1N(C1CCCCC1)C(=O)c1ccccc12,-122*,x,x,x,x,x
Cc1oc2cc3oc(=O)c(CCC(=O)N4CCCCC4)c(C)c3cc2c1C,x,x,-2%,-5%,x,x
CC1(C)C(C=C(Cl)Cl)C1C(=O)OCc1cccc(Oc2ccccc2)c1 (configuration not stated),3,0.0052µM*!,3%,2%,u,-48%
O=C1NC(=S)NC(=O)C1=Cc1ccc(OCc2ccccc2)cc1,-15,2%,-1%,-15%,-18,-6%
COC(=O)[C@]12OC[C@]34C([C@@H](O)[C@@H]1O)[C@]1(C)CC(=O)C(O)=C(C)[C@@H]1C[C@H]3OC(=O)[C@H](O)[C@@H]24 (some centres not stated),-23,15µM*,-13%,3%,0,-64%
O=P(O)(O)C(Cl)(Cl)P(=O)(O)O,x,2%,x,x,x,2%
O=C1c2ccccc2-c2cccc3cccc1c23,-17,8%,-3%,u,2,-8%
Cc1ccccc1-n1c(O)c(/C=C2/C(c3ccccc3)=Nc3ccccc32)c(=O)[nH]c1=O,u,5.2µM*,u,-19%,-7,x
COc1ccccc1-n1c(O)c(C=Nc2c(C)n(C)n(-c3ccccc3)c2=O)c(=O)[nH]c1=O,22,u,-1%,-13%,13,23µM*
NS(=O)(=O)c1ccc(-c2ccc(C=C3C(=O)NC(=O)NC3=O)o2)cc1,39,-4%,2%,-8%,0,2%
CC(=O)OO,x,-3%,x,x,x,2%
O=C(Nc1ccc(Br)cc1)c1cc(Br)cc(Br)c1O,x,u,x,x,x,-3%
Cc1sc(NC(=O)Cn2c(=O)oc3ccccc32)nc1-c1ccc(Cl)cc1,-5,u,u,1%,-5,-2%
CCOC(=O)[C@]12Cc3cc4ccccc4cc3[C@H]1N(Cc1ccccc1)C(=O)c1cc(OC)ccc12,-109*,x,x,x,x,x
COC(=O)[C@@]12CCCCN1[C@H](c1ccc(-c3ccc(Cl)c(Cl)c3)c(OC)c1)[C@@H]1C(=O)N(C)C(=O)[C@@H]12,-52*,26%,-3%,-3%,-22,21%
CCN(C[C@H]1N[C@@](C)(C(=O)OC)[C@H]2C(=O)N(Cc3ccccc3)C(=O)[C@@H]12)C(=O)Nc1ccccc1,10,1%,2%,6%,12,u
Oc1ccc2c3c1OC1c4oc5ccccc5c4C[C@@]4(O)[C@@H](C2)N(CC2CC2)CC[C@]314 (some centres not stated),-50*,4%,3%,2%,-9,0.92µM*
CC(C)(O)[C@H]1O[C@H]2CC[C@@]3(C)[C@@](O)(CC[C@H]4Cc5c([nH]c6ccccc56)[C@@]43C)C2=CC1=O,-4,u,-2%,u,-11,0.73µM*
Cc1cccc(-n2c(O)c(/C=C/C=Nc3ccccc3)c(=O)[nH]c2=O)c1,0,13%,5%,10µM*,-7,u
Cc1cc(=O)n(-c2ccccc2)n1C,-66*,u,-15%,8%,7,13%
C[C@@H](C1CC[C@@]2(O)C3=CC(=O)[C@@H]4C[C@@H](O)[C@@H](O)C[C@]4(C)[C@H]3CC[C@]12C)[C@H](O)CCC(C)(C)O (some centres not stated),x,x,1%,x,4,x
O=c1[nH]c(=O)n(-c2ccccc2F)c(O)c1/C=C1\C=Nc2ccccc21,46,1%,-21%,-3%,-7,6%
COc1ccccc1-n1c(/C=C/c2ccc(O)cc2)nc2ccccc2c1=O,u,u,-21%,10µM*,-6,u
SMILES,IL-1B inflam inh,MCF10A rerep,Vif-APOBEC3G blk,Vif-APOBEC3F blk,Giardia kill,SW480 rerep
O=C(O)COc1ccc(Br)cc1C(c1c(C(=O)O)[nH]c2ccccc12)c1c(C(=O)O)[nH]c2ccccc12,67,u,2%,-1%,8,-32%
COc1cc2c3cc1Oc1cc(ccc1O)C[C@@H]1c4c(cc(OC)c(O)c4Oc4ccc(cc4)C[C@H]3N(C)CC2)CCN1C,18,18µM*!,-2%,8%,0,10µM*
COc1ccc2cc1Oc1ccc(cc1)C[C@H]1c3cc(c(OC)cc3CCN1C)Oc1c(OC)c(OC)cc3c1[C@H](C2)N(C)CC3,-96*,u,2%,-7%,-26,u
CC1=NN(C)C(=O)C1Cc1c(F)cccc1Cl (configuration not stated),6,4%,0%,1%,-10,-54%
Cc1ccc2scc(N3CCN(C)CC3)c(=O)c2c1,x,x,4%,0%,-3,x
N#Cc1cccc(NC(=O)c2sc3nc4c(cc3c2N)N2CCC4CC2)c1,x,x,-9%,-3%,x,x
Cc1ccc(Cn2cc(C=O)c3ccccc32)cc1,-9,u,-14%,8%,-7,u
CC1CC(C)CC(C)C(O)C(C#N)=CC=CCC(C2CCCC2C(=O)O)OC(=O)CC(O)C(C)C1 (configuration not stated),-103*,0.13µM*,-17%,1%,u,u
Cc1cc(OCC(=O)OC(C)(C)C)c2c3c(c(=O)oc2c1)CCC3,32,-1%,3%,x,0,-4%
COc1cc(C2c3cc4c(cc3CC3COC(=O)C32)OCO4)cc(OC)c1O (configuration not stated),26,u,-23%,7%,1,0.16µM*
CCC(C)NC(=O)c1c(N)n(CCCOC)c2nc3ccccc3nc12 (configuration not stated),u,4.1µM*,-8%,-9%,14,7.3µM*
Oc1ccc(/C=N/NP(=S)(c2ccccc2)c2ccccc2)cc1,5,7%,0%,1%,-9,-3%
O=C1CN(O)C(c2ccccc2Cl)=c2cc(Br)ccc2=N1,22,23µM*,-7%,-1%,-6,-1%
O=C(/C=C/c1ccc(F)cc1)NNC(=O)CCN1CCN(Cc2ccccc2)CC1,-20,10µM*,0%,-3%,18,u
Fc1cccc(-c2ccc3c(c2)CN(C(=S)NCCc2ccccc2)Cc2cnnn2-3)c1,-57*,x,-4%,x,x,x
